From PMC5540273 (PLoS ONE, 2017)

The molecules below were run on WEE2. Conditions: concentration: 1 μM, replicates: in singlicate; n = 1.
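Further: KINOMEscan kinase panel screen.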

First: COc1ccc(NC(=O)c2ccoc2)cc1-c1ccc(C(=O)NCC2CC2)cc1 [GW810437]
Second: Cc1ccc(NC(=O)c2ccc(Cl)c(Cl)c2)cc1-c1ccc(C(=O)Nc2ccncc2)cc1 [GSK1398460]
The “%Inh” value of the first is higher: 13% for the first, 6% for the second.

Compared with `O=C(Nc1n[nH]c2nc(-c3ccccc3O)ccc12)C1CC1` [SB-711880], `O=C(Nc1n[nH]c2nc(-c3cccc(O)c3)ccc12)C1CC1` [SB-711805] is lower in “%Inh” value: 79% for the first, 0% for the second.

Compared with `CNc1nccc(-c2ccc3c(N)n[nH]c3c2)n1` [GSK2206003], `COc1ccc(C)c(Nc2ccnc(Nc3ccc(-c4cnc[nH]4)cc3)n2)c1.Cl` [GW784041] is higher in “%Inh” value: 7% for the first, 8% for the second.

Going from `c1ccc(Oc2ccc(Nc3ccnc4cc(-c5ccc(CN6CCCCC6)o5)ccc34)cc2)nc1` [GW567143] to `Cc1ccc(O)cc1Nc1ccnc2cc(-c3ccc(CN4CCCCC4)o3)ccc12` [GW557777], the “%Inh” value falls from 13% to 0%.

First: CC(C)(C)c1ccc(C(=O)Nc2cn3cc(-n4ccnc4)ccc3n2)cc1
Second: Cc1ccc(O)cc1Nc1ccnc2ccc(C(C)(C)C)cc12 [GW856805]
The “%Inh” value of the first is higher: 36% for the first, 18% for the second.

Compared with `Cl.Cl.NCC(NC(=O)c1cc(-c2cccnc2)c(-c2ccnc3[nH]ccc23)s1)c1ccccc1` (stereo not shown) [GSK1323434], `Cl.Cl.NC(CNC(=O)c1cc(Br)c(-c2ccnc3[nH]ccc23)s1)c1ccccc1` (stereo not shown) [GSK1322949] is lower in “%Inh” value: 13% for the first, 0% for the second.

Compared with `Cc1ccc(Nc2ccnc(Nc3ccc(C)c(F)c3)n2)cc1O.Cl` [GW582868], `COc1cccc(NC(=O)NCCNc2ccnc(Nc3ccc(F)cc3)n2)c1` [GSK1379879] is lower in “%Inh” value: 17% for the first, 6% for the second.

Going from `Cc1cc(-c2c(-c3ccc(F)cc3)ncn2CCCN2CCOCC2)nc(N)n1` [SB-222517] to `Fc1cc(Cl)ccc1Nc1ccnc2cc(-c3ccc(CN4CCOCC4)o3)ccc12` [GW560109], the “%Inh” value falls from 1% to 0%.

`CN(C)CCNS(=O)(=O)c1ccc(-c2ccnc3[nH]ccc23)cc1` [GSK977620] and `CC(C)NCC(Cc1ccccc1)NC(=O)c1cc(Br)c(-c2ccnc3[nH]ccc23)s1.Cl.Cl` (stereo not shown) [GSK1383281] are the same in “%Inh” value: 0% for the first, 0% for the second.

Going from `COc1cccc(CC(=O)N2CCc3cc(-c4cn(C)c5ncnc(N)c45)ccc32)c1` [GSK2608899] to `Cn1cc(-c2ccc3c(c2)CCN3C(=O)Cc2cc(F)cc(F)c2F)c2c(N)ncnc21` [GSK2634140], the “%Inh” value rises from 0% to 14%.

Going from `COC(=O)Nc1nc2cc(Oc3ccc(NC(=O)Nc4cccc(SC)c4)cc3)ccc2[nH]1.Cl` [GW697999] to `COC(=O)Nc1nc2ccc(Oc3ccc(CC(=O)Nc4cc(C(F)(F)F)ccc4F)cc3)cc2[nH]1` [GW680903], the “%Inh” value falls from 11% to 0%.

Going from `CN(c1ccc2c(c1)nc(NCc1ccccc1)n2C)c1ccnc(Nc2ccc(CS(C)(=O)=O)cc2)n1.Cl` [GW811603] to `CN1CCN(Cc2ccc(NC(=O)Nc3ccc(N(C)c4ccnc(Nc5ccc(CS(C)(=O)=O)cc5)n4)cc3)cc2)CC1.Cl` [GW827654], the “%Inh” value falls from 29% to 27%.

First: COc1cccc(C2=C(Nc3cccc(O)c3)C(=O)NC2=O)c1 [SB-390771]
Second: COc1ccc(C2=C(Nc3cccc(O)c3)C(=O)NC2=O)cc1 [SB-390766]
The “%Inh” value of the first is higher: 12% for the first, 6% for the second.

First: NCCC(NC(=O)c1cc(Br)c(-c2ccnc3[nH]ccc23)s1)c1ccccc1.O=C(O)C(F)(F)F.O=C(O)C(F)(F)F (stereo not shown) [GSK1307810]
Second: O=C(Nc1c(F)cccc1F)c1cc(C(=O)c2ccccc2F)c[nH]1 [GSK1326180]
The “%Inh” value of the first is lower: 0% for the first, 6% for the second.

`O=C(O)C(F)(F)F.O=c1[nH]ccc2nc(N[C@@H]3CCNC3)nc(Nc3cc(Cl)cc(Cl)c3)c12` [GSK2188764] and `CS(=O)(=O)c1cccc(CNc2nc(Nc3ccc4c(c3)CCC(=O)N4)ncc2C(F)(F)F)c1` are the same in “%Inh” value: 0% for the first, 0% for the second.

Going from `Cc1ccc(C)c(NC(=O)Nc2ccc(C)c(-c3ccc(C(=O)Nc4ccncc4)cc3)c2)c1` [GSK1398473] to `Nc1ncc(-c2ccc3nccc(-c4ccncc4)c3c2)cc1S(=O)(=O)N1CCCCC1` [GSK1693850], the “%Inh” value falls from 12% to 0%.

Going from `N#Cc1cnc2cc(-c3cnc(CNCCN4CCOCC4)s3)ccc2c1Nc1ccc(Oc2ccccc2)cc1` [GW664114] to `Cl.N#CCc1ccc(Nc2nccc(Nc3ccc(Oc4ccccc4)cc3)n2)cc1` [GW639905], the “%Inh” value falls from 23% to 0%.

Going from `CN(c1ccc(F)c(NC(=O)c2cccc(OC(C)(C)C#N)c2Cl)c1)c1ccc2nc(NC(=O)C3CC3)sc2n1` to `Fc1cc(Cl)ccc1Nc1ccnc2cc(-c3ccc(CN4CCSCC4)o3)ccc12` [GW560106], the “%Inh” value falls from 17% to 2%.

For `CN(C)c1ncnc2nc[nH]c12` [SKF-31736], the “%Inh” value was 0%.
